Records with an inconclusive call do not appear. Calls of active or inactive are those of the source. The calls were made as follows, unless noted: active = hit-call score of the fitted dose curve at least 0.9, where 1 is the maximum; inconclusive = response in the unintended direction; inactive = score below 0.9.
assay: CCTE_Harrill_HTTr_Apoptosis_MCF7: CCTE's 6-hour Apoptosis Assessment for the High-Throughput Transcriptomics (HTTr) Platform, in MCF-7 cells cultured in DMEM + 10% fetal bovine serum, Harrill Lab (AID 2284011; active = hit-call score of the fitted dose curve at least 0.9, where 1 is the maximum; inactive = score below 0.9)
In short: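 High-content imaging of CellEvent Caspase 3/7 Green signal follows a six-hour exposure, with eight concentrations per chemical. MCF-7 cells grown in DMEM plus 10% fetal bovine serum; activity fitted in both directions against DMSO.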

Compound	outcome	AC50
CC1(C)O[C@@H]2C[C@H]3[C@@H]4C[C@H](F)C5=CC(=O)C=C[C@]5(C)[C@@]4(F)[C@@H](O)C[C@]3(C)[C@]2(C(=O)CO)O1	inactive	–
CC(C)(Oc1ccc(C2CC2(Cl)Cl)cc1)C(=O)O (stereo not given)	inactive	–
CC(=O)OCC(=O)[C@@]12N=C(C)O[C@@H]1C[C@H]1[C@@H]3CCC4=CC(=O)C=C[C@]4(C)[C@H]3[C@@H](O)C[C@@]12C	inactive	–
NC(=O)c1ccccc1O	inactive	–
CC/C=C\C/C=C\C/C=C\CCCCCCCC(=O)O	inactive	–
O=c1c2ccccc2oc2ccccc12	inactive	–
O=C(Nc1ccccc1)c1ccccc1O	inactive	–
Cc1oncc1C(=O)Nc1ccc(C(F)(F)F)cc1	inactive	–
CCCCCCCCCCCCCCCC[n+]1ccccc1	–	61.4 µM (active)
CCCCCCC(O)CO (stereo not given)	inactive	–
NC(=O)OCC(COC(N)=O)c1ccccc1	inactive	–
C[C@]12C=CC(=O)C=C1CC[C@@H]1[C@@H]2[C@@H](O)C[C@@]2(C)[C@H]1CC[C@]2(O)C(=O)CO	inactive	–
OC1CCCCCCCCCCC1	inactive	–
CN(C)c1ccc(N=Nc2ccccc2C(=O)O)cc1	inactive	–
c1ccc(-c2ccccn2)nc1	inactive	–

assay: CCTE_Harrill_HTTr_CellCount_MCF7: CCTE's Cell Proliferation Assessment for the High-Throughput Transcriptomics (HTTr) Platform, Harrill Lab (AID 2284012);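 also: cells exposed to compound for six hours; intended direction is loss of nuclei count meaning fewer cells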
In short: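 MCF-7 cells were exposed for 6 h to an eight-point dilution series; Hoechst-labeled nuclei were counted by high content imaging. Curves were fitted bidirectionally against DMSO as negative control and baseline, with signal loss indicating reduced cell count.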

Compound	outcome
O=C1c2cccc(O)c2C(=O)c2c(O)cc(CO)cc21	inactive
C1=Cc2ccccc2C1	inactive
CC1(C)O[C@@H]2C[C@H]3[C@@H]4C[C@H](F)C5=CC(=O)CC[C@]5(C)[C@H]4[C@@H](O)C[C@]3(C)[C@]2(C(=O)CO)O1	inactive
CC[C@H]1OC(=O)[C@H](C)[C@@H](O[C@H]2C[C@@](C)(OC)[C@@H](O)[C@H](C)O2)[C@H](C)[C@@H](O[C@@H]2O[C@H](C)C[C@H](N(C)C)[C@H]2O)[C@](C)(O)C[C@@H](C)C(=NOCOCCOC)[C@H](C)[C@@H](O)[C@]1(C)O	inactive
CCC(=O)Oc1ccc(/C(CC)=C(\CC)c2ccc(OC(=O)CC)cc2)cc1	inactive
CC(=O)[C@@]1(O)CC[C@H]2[C@@H]3C[C@H](C)C4=CC(=O)C=C[C@]4(C)[C@@]3(F)[C@@H](O)C[C@@]21C	inactive
Cc1cc(C)c(C)cc1C	inactive
C=C(C)[C@H]1CC=C(C)CC1	inactive
C1CN(SSN2CCOCC2)CCO1	inactive
CCN(Cc1cccc(S(=O)(=O)O)c1)c1ccc(C(=C2C=CC(=[N+](CC)Cc3cccc(S(=O)(=O)[O-])c3)C=C2)c2ccccc2)cc1	inactive
CCOC(=O)N1CCC(=C2c3ccc(Cl)cc3CCc3cccnc32)CC1	inactive
O=C(Nc1cccc(C(F)(F)F)c1)c1cc(Br)cc(Br)c1O	inactive
CC(=O)Nc1nnc(S(N)(=O)=O)s1	inactive
O=c1[nH]c(=O)c2[nH]c(=O)[nH]c2[nH]1	inactive
CC(=O)NS(=O)(=O)c1ccc(N)cc1	inactive
CC1(C)O[C@@H]2C[C@H]3[C@@H]4C[C@H](F)C5=CC(=O)C=C[C@]5(C)[C@@]4(F)[C@@H](O)C[C@]3(C)[C@]2(C(=O)CO)O1	inactive
CC(C)(Oc1ccc(C2CC2(Cl)Cl)cc1)C(=O)O (stereo not given)	inactive
CC(=O)OCC(=O)[C@@]12N=C(C)O[C@@H]1C[C@H]1[C@@H]3CCC4=CC(=O)C=C[C@]4(C)[C@H]3[C@@H](O)C[C@@]12C	inactive
NC(=O)c1ccccc1O	inactive
CC/C=C\C/C=C\C/C=C\CCCCCCCC(=O)O	inactive
O=c1c2ccccc2oc2ccccc12	inactive
O=C(Nc1ccccc1)c1ccccc1O	inactive
Cc1oncc1C(=O)Nc1ccc(C(F)(F)F)cc1	inactive
CCCCCCCCCCCCCCCC[n+]1ccccc1	inactive
CCCCCCC(O)CO (stereo not given)	inactive
NC(=O)OCC(COC(N)=O)c1ccccc1	inactive
C[C@]12C=CC(=O)C=C1CC[C@@H]1[C@@H]2[C@@H](O)C[C@@]2(C)[C@H]1CC[C@]2(O)C(=O)CO	inactive
OC1CCCCCCCCCCC1	inactive
CN(C)c1ccc(N=Nc2ccccc2C(=O)O)cc1	inactive
c1ccc(-c2ccccn2)nc1	inactive

From PubChem BioAssay (EPA / NIEHS)
